In PubChem BioAssay AID1159580 (chemical genetic matrix, 2015):
“And” between values parts separate entries of the source, which are not always exact repeats. Equal entries are not always repeated. Screen size: about 5,500 compounds; about 2,000 (36%) were called active. Roughly 18% stayed inconclusive and do not appear here. Rule as the data show it: active = normalized growth mostly below about 0.91 (no sharp cut-off); inconclusive = no clear call, values can overlap the other calls; inactive = mostly above about 0.92. This is one part of the list.

Assay: chemical genetic growth profiling, strain panel (AID 1159580);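 also: tested at 20 µM; growth read once vehicle control cultures reached saturation at 30 °C; 1 = growth at the plate median or of vehicle wells; lower values mean less growth of the strain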
Conditions: S. cerevisiae deletion strains, growth OD

Measured: normalized growth

c1ccc2c(c1)sc1ccccc12
active: locus YAL013W, strain DEP1, stronger effect = lower value 0.807 | locus YAL026C, strain drs2, stronger effect = lower value 0.832 | locus YAL030W, strain snc1, stronger effect = lower value 0.851 | locus YBL061C, strain skt5, stronger effect = lower value 0.811 | locus YBR009C, strain hhf1, stronger effect = lower value 0.734 | locus YBR023C, strain chs3, stronger effect = lower value 0.867 | locus YBR231C, strain swc5, stronger effect = lower value 0.86 | locus YCL011C, strain gbp2, stronger effect = lower value 0.815 | locus YCL016C, strain dcc1, stronger effect = lower value 0.877 | locus YCL069W, strain vba3, stronger effect = lower value 0.778 | locus YCR088W, strain abp1, stronger effect = lower value 0.905 | locus YDL005C, strain med2, stronger effect = lower value 0.906 | locus YDR001C, strain nth1, stronger effect = lower value 0.894 | locus YDR137W, strain rgp1, stronger effect = lower value 0.427 | locus YDR297W, strain sur2, stronger effect = lower value 0.842 | locus YDR318W, strain mcm21, stronger effect = lower value 0.912 | locus YDR334W, strain swr1, stronger effect = lower value 0.871 | locus YDR335W, strain msn5, stronger effect = lower value 0.781 | locus YDR392W, strain spt3, stronger effect = lower value 0.588 | locus YEL003W, strain gim4, stronger effect = lower value 0.572 | locus YEL061C, strain CIN8 (second series), stronger effect = lower value 0.8 | locus YER015W, strain faa2, stronger effect = lower value 0.765 | locus YER111C, strain swi4, stronger effect = lower value 0.823 | locus YER155C, strain BEM2 (second series), stronger effect = lower value 0.223 | locus YGL173C, strain kem1, stronger effect = lower value 0.827 | locus YGL227W, strain vid30, stronger effect = lower value 0.809 | locus YGL240W, strain doc1, stronger effect = lower value 0.778 | locus YGL253W, strain hxk2, stronger effect = lower value 0.854 | locus YHR013C, strain ard1, stronger effect = lower value 1.25 [resistant] | locus YHR142W, strain chs7, stronger effect = lower value 0.597 | locus YJL092W, strain hpr5, stronger effect = lower value 0.841 | locus YJL095W, strain BCK1 (second series), stronger effect = lower value 0.834 | locus YJL129C, strain trk1, stronger effect = lower value 0.802 | locus YJL164C, strain tpk1, stronger effect = lower value 0.802 | locus YJL166W, strain qcr8, stronger effect = lower value 0.652 | locus YJL187C, strain SWE1, stronger effect = lower value 0.882 | locus YKL160W, strain elf1, stronger effect = lower value 0.845 | locus YKR001C, strain vps1, stronger effect = lower value 0.812 | locus YKR026C, strain gcn3, stronger effect = lower value 0.835 | locus YKR091W, strain srl3, stronger effect = lower value 0.924 | locus YLL001W, strain dnm1, stronger effect = lower value 0.768 | locus YLL026W, stronger effect = lower value 0.814 | locus YLR027C, strain aat2, stronger effect = lower value 0.757 | locus YLR221C, strain rsa3, stronger effect = lower value 0.779 | locus YLR258W, strain gsy2, stronger effect = lower value 0.891 | locus YLR262C, strain YPT6 (second series), stronger effect = lower value 0.315 | locus YLR320W, strain mms22, stronger effect = lower value 0.662 | locus YLR371W, strain rom2, stronger effect = lower value 0.854 | locus YLR418C, strain cdc73, stronger effect = lower value 0.785 | locus YML032C, strain rad52, stronger effect = lower value 0.9 | locus YML120C, strain ndi1, stronger effect = lower value 0.749 | locus YMR058W, strain fet3, stronger effect = lower value 0.774 | locus YMR125W, strain sto1, stronger effect = lower value 0.844 | locus YMR129W, stronger effect = lower value 0.909 | locus YMR205C, strain PFK2, stronger effect = lower value 0.737 | locus YMR223W, strain ubp8, stronger effect = lower value 0.86 | locus YNL071W, strain lat1, stronger effect = lower value 0.613 | locus YNL153C, strain GIM3, stronger effect = lower value 0.728 | locus YNL248C, strain rpa49, stronger effect = lower value 0.748 | locus YNL307C, strain MCK1, stronger effect = lower value 0.849 | locus YNL322C, strain KRE1 (second series), stronger effect = lower value 0.894 | locus YNR049C, strain mso1, stronger effect = lower value 0.915 | locus YOR001W, strain rrp6, stronger effect = lower value 0.714 | locus YOR083W, strain WHI5, stronger effect = lower value 0.812 | locus YOR106W, strain vam3, stronger effect = lower value 0.727 | locus YOR184W, strain ser1, stronger effect = lower value 0.676 | locus YOR265W, strain rbl2, stronger effect = lower value 0.873 | locus YPL051W, strain arl3, stronger effect = lower value 0.776 | locus YPL078C, strain atp4, stronger effect = lower value 0.691 | locus YPL106C, strain sse1, stronger effect = lower value 0.778 | strain wtn01, stronger effect = lower value 0.893
inactive: locus YAL021C, strain ccr4, stronger effect = lower value 1.02 | locus YBR021W, strain FUR4, stronger effect = lower value 1.03 | locus YBR171W, strain sec66, stronger effect = lower value 0.912 | locus YBR229C, strain ROT2, stronger effect = lower value 1 | locus YBR279W, strain paf1, stronger effect = lower value 0.952 | locus YCL029C, strain bik1, stronger effect = lower value 0.973 | locus YDL035C, strain GPR1, stronger effect = lower value 0.99 | locus YDL040C, strain nat1, stronger effect = lower value 0.942 | locus YDL074C, strain BRE1, stronger effect = lower value 0.97 | locus YDL101C, strain DUN1, stronger effect = lower value 0.96 | locus YDL134C, strain PPH21, stronger effect = lower value 0.938 | locus YDL185W, strain tfp1, stronger effect = lower value 0.986 | locus YDL192W, strain arf1, stronger effect = lower value 0.959 | locus YDR069C, strain doa4, stronger effect = lower value 1.02 | locus YDR101C, strain arx1, stronger effect = lower value 0.955 | locus YDR159W, strain sac3, stronger effect = lower value 0.869 | locus YDR162C, strain NBP2, stronger effect = lower value 0.883 | locus YDR195W, strain ref2 1.09 | locus YDR388W, stronger effect = lower value 0.971 | locus YDR502C, strain sam2, stronger effect = lower value 0.928 | locus YEL037C, strain rad23, stronger effect = lower value 0.933 | locus YEL061C, strain CIN8, stronger effect = lower value 0.991 | locus YER016W, strain bim1, stronger effect = lower value 0.957 | locus YER110C, stronger effect = lower value 0.97 | locus YER155C, strain BEM2, stronger effect = lower value 0.946 | locus YER167W, strain BCK2, stronger effect = lower value 0.96 | locus YFR010W, strain ubp6, stronger effect = lower value 0.976 | locus YGL078C, strain dbp3, stronger effect = lower value 0.973 | locus YGL086W, strain mad1, stronger effect = lower value 0.941 | locus YGL167C, strain pmr1, stronger effect = lower value 0.937 | locus YGL248W, strain PDE1, stronger effect = lower value 0.898 | locus YGR135W, strain pre9, stronger effect = lower value 0.929 | locus YGR229C, strain SMI1, stronger effect = lower value 0.917 | locus YGR252W, strain gcn5, stronger effect = lower value 1.02 | locus YHR027C, strain rpn1, stronger effect = lower value 0.922 | locus YHR030C, strain SLT2, stronger effect = lower value 0.978 and 0.997 | locus YHR079C, strain IRE1 (second series), stronger effect = lower value 0.957 | locus YHR079C, strain IRE1, stronger effect = lower value 0.996 | locus YHR094C, strain hxt1, stronger effect = lower value 0.972 | locus YHR129C, strain ARP1, stronger effect = lower value 0.981 | locus YHR200W, strain rpn10, stronger effect = lower value 0.97 | locus YIL066C, strain RNR3, stronger effect = lower value 0.994 | locus YIL073C, strain SPO22, stronger effect = lower value 0.951 | locus YIL125W, strain kgd1, stronger effect = lower value 0.962 | locus YIR030C, strain dcg1, stronger effect = lower value 0.957 | locus YJL095W, strain BCK1, stronger effect = lower value 0.834 and 1.01 | locus YJL115W, strain asf1, stronger effect = lower value 0.921 | locus YJL134W, strain LCB3, stronger effect = lower value 0.995 | locus YJL154C, strain vps35, stronger effect = lower value 0.924 | locus YJL168C, strain set2, stronger effect = lower value 0.97 | locus YJL187C, strain SWE1 (second series), stronger effect = lower value 0.957 | locus YJR043C, strain POL32, stronger effect = lower value 0.99 | locus YJR066W, strain TOR1, stronger effect = lower value 0.974 | locus YKL009W, strain mrt4, stronger effect = lower value 0.966 | locus YKL068W, stronger effect = lower value 0.973 | locus YKL085W, strain MDH1 (second series), stronger effect = lower value 0.971 | locus YKL085W, strain MDH1, stronger effect = lower value 0.971 | locus YLL041C, strain sdh2, stronger effect = lower value 0.935 | locus YLR039C, strain RIC1, stronger effect = lower value 0.735 | locus YLR058C, strain SHM2, stronger effect = lower value 0.968 | locus YLR102C, strain apc9, stronger effect = lower value 0.974 | locus YLR113W, strain HOG1, stronger effect = lower value 1.02 | locus YLR262C, strain YPT6, stronger effect = lower value 0.656 | locus YLR268W, strain sec22, stronger effect = lower value 0.897 | locus YLR330W, strain CHS5, stronger effect = lower value 0.95 | locus YLR342W, strain FKS1 (second series), stronger effect = lower value 1.03 | locus YLR342W, strain FKS1, stronger effect = lower value 0.959 | locus YLR357W, strain rsc2, stronger effect = lower value 0.909 | locus YLR370C, strain arc18, stronger effect = lower value 0.929 | locus YLR384C, strain iki3, stronger effect = lower value 0.939 | locus YML016C, strain PPZ1, stronger effect = lower value 0.988 | locus YML124C, strain tub3, stronger effect = lower value 0.971 | locus YMR078C, strain ctf18, stronger effect = lower value 0.967 | locus YMR231W, strain pep5, stronger effect = lower value 0.967 | locus YMR263W, strain SAP30, stronger effect = lower value 0.954 | locus YMR307W, strain GAS1, stronger effect = lower value 0.869 | locus YNL067W, strain RPL9B, stronger effect = lower value 0.955 | locus YNL128W, strain TEP1, stronger effect = lower value 0.965 | locus YNL183C, strain NPR1, stronger effect = lower value 0.96 | locus YNL209W, strain ssb2, stronger effect = lower value 0.948 | locus YNL233W, strain BNI4, stronger effect = lower value 0.873 | locus YNL250W, strain rad50, stronger effect = lower value 0.974 | locus YNL271C, strain bni1, stronger effect = lower value 0.95 | locus YNL298W, strain CLA4, stronger effect = lower value 0.929 | locus YNR052C, strain pop2, stronger effect = lower value 0.991 | locus YOL012C, strain htz1 0.804 | locus YOL147C, strain pex11, stronger effect = lower value 0.953 | locus YOR061W, strain CKA2, stronger effect = lower value 0.994 | locus YOR069W, strain VPS5, stronger effect = lower value 0.996 | locus YOR070C, strain gyp1, stronger effect = lower value 0.937 | locus YOR080W, strain dia2, stronger effect = lower value 0.948 | locus YOR136W, strain idh2, stronger effect = lower value 0.951 | locus YOR144C, strain elg1, stronger effect = lower value 0.972 | locus YOR231W, strain MKK1, stronger effect = lower value 1.03 | locus YOR270C, strain vph1, stronger effect = lower value 1.02 | locus YOR290C, strain snf2, stronger effect = lower value 0.891 | locus YOR316C, strain cot1, stronger effect = lower value 0.966 | locus YPL240C, strain hsp82, stronger effect = lower value 0.934 | locus YPL241C, strain CIN2, stronger effect = lower value 0.999 | locus YPL256C, strain CLN2, stronger effect = lower value 0.984 | locus YPR119W, strain clb2, stronger effect = lower value 0.965 | locus YPR141C, strain kar3, stronger effect = lower value 0.959 | locus YPR163C, strain tif3, stronger effect = lower value 0.983 | locus YPR167C, strain met16, stronger effect = lower value 0.972
